Values joined by “and” are separate entries in the source; they are usually repeats but may differ in a detail not shown here. Identical values can stand only once. Inconclusive results are not listed. A call without a number means that no potency is given here. Active and inactive are the calls of the source. Calls follow the shape of the dose curve; as a rule, active = well fitted curve in the direction sought with a large enough effect; inconclusive = small, poorly fitted or top-dose-only effect, or another doubt; inactive = no such curve, though single readings can be large; an effect the other way counts as inactive or inconclusive.
Experiments:
[1] = Primary qHTS for inhibitors of nuclear receptor binding SET domain protein 2 (NSD2) in an RCH-ACV wild type WT cells (2C) (AID 1645877); also: nearly all actives have a fitted effect of over 70% in size; also: potency is read from the fitted curve at half-maximal effect
[2] = target: Glutathione peroxidase 1 (Homo sapiens) (UniProt P07203); experiment: Primary qHTS Assay for Inhibitors of Recombinant Selenoprotein Glutathione Peroxidase 1 (GPX1) (AID 1845191); also: nearly all actives have a fitted effect of over 65% in size; also: potency is read from the fitted curve at half-maximal effect
How it was run: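 GPX1 10 nM, GR 100 nM, GSH 1 mM, NADPH 0.5 mM, CHP 0.5 mM (final). 30-min cpd preincubation, RT. Ex340/Em450 read t=0, t=15 min.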

[3] = target: Phospholipid hydroperoxide glutathione peroxidase GPX4 (Homo sapiens) (UniProt P36969); experiment: Primary qHTS Assay for Inhibitors of Recombinant Selenoprotein Glutathione Peroxidase 4 (GPX4) (AID 1845192); also: series mostly up to about 50 µM; nearly all actives have a fitted effect of over 65% in size
How it was run: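 qHTS, GR-coupled: GPX4 200 nM + cpd 30 min RT → GSH 1 mM, NADPH 0.5 mM, GR 100 nM → CHP 0.5 mM start; fluor 340/450 at t0 and t15 min; no-enzyme wells as control.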

[4] = target: Luciferin 4-monooxygenase (Photinus pyralis) (UniProt P08659); experiment: Primary firefly luciferase (FLuc) qHTS assay for identification of artifact compounds. (AID 1845220); also: nearly all actives have a fitted effect of over 60% in size
How it was run: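 In this counter-screen for luciferase artifacts, test compounds met substrate (10 uM each luciferin and ATP) before 10 nM enzyme started the reaction. Light output was measured 5 min later.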

[5] = Primary fluorescence-based thiol-reactive (MSTI) qHTS assay for identification of artifact compounds. (AID 1845221); also: nearly all actives have a fitted effect of over 65% in size; also: potency is read from the fitted curve at half-maximal effect
How it was run: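 Curve-fitted percent inhibition (4-parameter Hill) derived from fluorescence, Ex 525/Em 598 nm, scaled with Acetyl-MSTI and MSTI; 1 h incubation at room temperature.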

[6] = Primary redox qHTS assay for identification of artifact compounds. (AID 1845223)
How it was run: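 Redox-cycling detection via DTT (250 uM final) oxidation coupled to Amplex Red (25 uM)/HRP (250 mU/mL) in HBSS. 15 min preincubation plus 30 min after DTT, room temperature. Ex/Em 525/598 nm; 4-parameter Hill fit against DMSO and 10 uM DA3003.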

[7] = test system: Nanoluciferase (engineered Oplophorus gracilirostris luciferase); experiment: Primary Nanoluciferase (NLuc) qHTS assay for identification of artifact compounds. (AID 1845222);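 also: NLuc secreted into diluted conditioned medium of S16 cells; series mostly up to about 54 µM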
How it was run: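 Using secreted nanoluciferase in S16 culture medium (0.22 um filtered, 1:55 dilution), compounds were preincubated 15 min at RT. Signal was generated with Nano-Glo reagent (1:100) over 5 min.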

Chain of Phospholipid hydroperoxide glutathione peroxidase GPX4 (Homo sapiens) (P36969 whole entry, looked up): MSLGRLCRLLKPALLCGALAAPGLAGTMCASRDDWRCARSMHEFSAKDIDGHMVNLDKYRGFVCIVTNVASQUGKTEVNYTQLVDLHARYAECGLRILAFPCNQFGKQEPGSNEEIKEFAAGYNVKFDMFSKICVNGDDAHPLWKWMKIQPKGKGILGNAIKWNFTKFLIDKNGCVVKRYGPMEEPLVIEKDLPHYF
Chain of Glutathione peroxidase 1 (Homo sapiens) (P07203 whole entry, looked up): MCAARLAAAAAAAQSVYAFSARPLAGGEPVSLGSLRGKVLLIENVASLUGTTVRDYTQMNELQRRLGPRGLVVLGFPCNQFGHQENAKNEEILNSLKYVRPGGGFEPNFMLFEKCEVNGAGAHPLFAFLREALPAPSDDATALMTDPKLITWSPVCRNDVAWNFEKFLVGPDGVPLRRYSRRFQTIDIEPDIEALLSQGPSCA

Compound	Potency [1]	Potency [2]	Potency [3]	Potency [4]	Potency [5]	Potency [6]	Potency [7]
Cc1cc(Nc2ncnc3ccc(-c4ccc(CNCCS(C)(=O)=O)o4)cc23)ccc1Oc1ccn2ncnc2c1	10.3 µM (active) and 14.8 µM (active)	inactive	inactive	inactive	inactive	inactive	
NC(=O)c1c(OCc2c(F)cc(Br)cc2F)nsc1NC(=O)NCCCCN1CCCC1	7.42 µM (active)	inactive			inactive		inactive
COc1cccc2nc(-c3cccs3)nc(NN3C(=O)C=C(C)C3=O)c12	0.263 µM (active)	inactive			inactive	inactive	inactive
COc1cc(C(=O)N2CCC(N3CCN(C)CC3)CC2)ccc1Nc1ncc2c(n1)N(C)c1ccccc1C(=O)N2C	1.45 µM (active) and 1.86 µM (active)	inactive		inactive	inactive	inactive	inactive
COc1ccc(-c2cc3c(C)nc(N)nc3n(C3CCC(OCCO)CC3)c2=O)cn1 (stereo unspecified)	20.5 nM (active) and 41.7 nM (active)	5.78 µM (active) and 16.1 µM (active)			inactive	inactive	inactive
NC(=O)Nc1cc(-c2cccc(F)c2)sc1C(=O)N[C@H]1CCCNC1	81.7 nM (active) and 74.2 nM (active)	inactive		inactive	inactive		inactive
CNC(=O)c1ccc(-c2cnc3ncc(Cc4ccc5ncccc5c4)n3n2)cc1F	inactive	inactive	inactive		inactive		inactive
Nc1cc(C(F)(F)F)c(-c2cc(N3CCOCC3)nc(N3CCOCC3)n2)cn1	728 nM (active) and 934 nM (active)	inactive		inactive	inactive	inactive	inactive
O=C(c1cncc(Br)c1)N1CCC(N2CCCC2)CC1	inactive	inactive	inactive		inactive	inactive	inactive
CNC(=O)c1c(F)cccc1Nc1nc(Nc2cc3c(cc2OC)CCN3C(=O)CN(C)C)nc2[nH]ccc12	3.25 µM (active) and 5.9 µM (active)	inactive	inactive		1.06 µM (active)		inactive
CC(C)(C)c1cc(NC(=O)Nc2ccc(-c3cn4c(n3)sc3cc(OCCN5CCOCC5)ccc34)cc2)no1	inactive	inactive	inactive	inactive			inactive
CNc1nccc(-c2cccnc2Oc2cc(C(=O)Nc3cccc(C(F)(F)F)c3)ccc2C)n1	4.09 µM (active)	inactive		inactive	inactive	inactive	inactive
CC1(C)CCC(c2ccc(Cl)cc2)=C(CN2CCN(c3ccc(C(=O)NS(=O)(=O)c4ccc(N[C@H](CCN5CCOCC5)CSc5ccccc5)c(S(=O)(=O)C(F)(F)F)c4)cc3)CC2)C1	365 nM (active) and 742 nM (active)	inactive			inactive		inactive
COC(=O)c1ccc2c(C(=Nc3ccc(N(C)C(=O)CN4CCN(C)CC4)cc3)c3ccccc3)c(O)[nH]c2c1	2.3 µM (active) and 3.32 µM (active)	inactive	inactive		inactive		inactive
CNC(=O)c1nn(C)c2c1C(C)(C)Cc1cnc(Nc3ccc(N4CCN(C)CC4)cc3)nc1-2	409 nM (active) and 417 nM (active)	inactive	inactive	inactive			inactive
Cn1cc(-c2ccncc2)c(-c2ccc(OCc3ccc4ccccc4n3)cc2)n1	14.5 µM (active)	inactive		inactive	inactive		inactive
CC1(O)CC(c2nc(-c3ccc4ccc(-c5ccccc5)nc4c3)c3c(N)nccn23)C1 (stereo unspecified)	18.3 µM (active)	inactive	inactive	inactive		inactive	inactive
Cc1cn2cc(C(=O)N(C)CCO)cc(N[C@@H]3CCOc4cccc(C)c43)c2n1	inactive	inactive	inactive	inactive		inactive	inactive
OCc1ccc(-c2ccc(-c3ccc(CO)s3)o2)s1	31.7 nM (active) and 1.32 µM (active)	inactive	inactive		2.6 µM (active)	inactive	
Cc1cnc(Nc2ccc(F)cc2Cl)nc1-c1c[nH]c(C(=O)N[C@H](CO)c2cccc(Cl)c2)c1	3.65 µM (active) and 14.8 µM (active)	inactive	inactive		inactive	inactive	inactive
CCCCCN(CCC12CC3CC(CC(C3)C1)C2)C(=O)NCCCc1ccncc1	16.3 µM (active)	inactive		inactive		inactive	inactive
